# TDP1 cell CPT: growth inhibition of DT40 Tdp1-/-;hTDP1 cells with camptothecin (screen for TDP1 inhibitors); chicken DT40 Tdp1-/-;hTDP1 cells + 20 nM CPT, ATP luminescence, 48 h; Potency, µM (highest dose often 46.2 µM), for inactives: top-dose activity change, negative = growth inhibition, usual class: inhibitors; 12% of 420,000 active; note: potency is the fitted concentration of half-maximal effect; % is set by controls: 0 for no effect and ±100 for the full control effect; nearly all actives have a fitted effect of over 55% in size
#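 Cell growth measured by CellTiter-Glo luminescence after a minimum 48 h, 37 C compound exposure with 20 nM CPT in Tdp1-knockout DT40 cells stably expressing hTDP1, seeded 400/well; qHTS titration format.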
# TGFb inhibitor: TGF-b pathway inhibition; HepG2 CAGA-GFP TGF-b/SMAD3 reporter, GFP fluorescence, 18 h; TGF-beta stimulated, 500 pg/mL final; Potency, µM (series often up to 46.1 µM), for inactives: at the highest dose activity, negative = inhibition, actives largely listed as inhibitors; 1.2% of 410,000 active; note: potency is the fitted concentration of half-maximal effect; % is set by controls: 0 for no effect and ±100 for the full control effect; nearly all actives have a fitted effect of over 65% in size
#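 TGF-beta reporter screen: HEPG2 CAGA-GFP, 1% FBS, 500 pg/mL TGF-beta final, 18 h; per-cell GFP summed per well; curves fitted and categorized by class.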
# ASM inhibitor: blocks human secretory acid sphingomyelinase. Potency, µM (top dose mostly 57.5 µM), inactives show top-dose activity change, negative = inhibition, usual class: inhibitors. 0.006% of 340,000 active. placental ASM, HMU-PC fluorogenic substrate, 60 min. P17405; note: potency is the fitted concentration of half-maximal effect
# Target sequence (P17405 47-631 limits assumed): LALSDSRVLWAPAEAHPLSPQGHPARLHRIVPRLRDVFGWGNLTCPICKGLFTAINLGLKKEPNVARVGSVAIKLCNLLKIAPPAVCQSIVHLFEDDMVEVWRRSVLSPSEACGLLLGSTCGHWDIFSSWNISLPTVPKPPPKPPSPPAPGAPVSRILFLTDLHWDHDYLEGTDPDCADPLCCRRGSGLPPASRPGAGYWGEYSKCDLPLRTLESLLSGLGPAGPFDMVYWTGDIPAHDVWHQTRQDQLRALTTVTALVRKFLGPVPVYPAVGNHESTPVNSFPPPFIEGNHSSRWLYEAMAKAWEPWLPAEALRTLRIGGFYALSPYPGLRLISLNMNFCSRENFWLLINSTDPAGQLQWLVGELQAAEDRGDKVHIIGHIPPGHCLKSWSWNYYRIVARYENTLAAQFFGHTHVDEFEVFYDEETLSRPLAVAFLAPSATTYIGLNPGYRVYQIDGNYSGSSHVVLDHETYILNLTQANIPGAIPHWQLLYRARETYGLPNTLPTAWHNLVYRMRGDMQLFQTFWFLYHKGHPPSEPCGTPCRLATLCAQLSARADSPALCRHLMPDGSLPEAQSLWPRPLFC
#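 Steps: dispense placental human ASM, pin compound, wait 10 min at room temperature, add HMU-PC0 substrate at 9 uM final, incubate 60 min at 37 °C, add stop solution raising pH to 10, read fluorescence.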
# DT40 TDP1 no CPT: qHTS for Inhibitors of human tyrosyl-DNA phosphodiesterase 1 (TDP1): qHTS in cells in absence of CPT. 15% of 420,000 active. Potency, µM (titrated, usually from 46.2 µM), inactives show at the top dose activity change, negative = growth inhibition, most hits filed as inhibitors. DT40 Tdp1-/- hTDP1 cells, no CPT, ATP luminescence, 48 h; note: potency is the fitted concentration of half-maximal effect; % is set by controls: 0 for no effect and ±100 for the full control effect; nearly all actives have a fitted effect of over 55% in size
#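 Compound effects on proliferation are scored in DT40 Tdp1-/-;hTDP1 cells in the absence of CPT. ATP levels (CellTiter-Glo luminescence) are recorded after a ≥48 hr, 37 °C incubation.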
# HepG2 tox: HepG2 cytotoxicity, counter-screen for TGF-b inhibitors; Potency, µM (top dose mostly 46.1 µM), for the others: at the highest dose activity change, negative = cytotoxicity, actives largely listed as cytotoxic; HepG2 CAGA-GFP viability, ATP luminescence, 18 h; AID 588856; 0.76% of 410,000 active; note: potency is the fitted concentration of half-maximal effect
#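 HepG2 CAGA-GFP cells (1000/well, DMEM with 1% FBS) received compound, then TGF-beta at 500 pg/mL final, and were incubated 18 hours at 37 degrees C. Viability was read by CellTiter-Glo luminescence. Media-only wells were set as complete cell-killing and DMSO as no toxicity.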
# IL1B secr inh: inflammasome signaling inhibition, IL-1 beta readout; THP-1 LPS/ATP IL-1B secretion, AlphaLISA, 16 h; hits give low values; activity change, % at 57.5 µM; 4.7% of 360,000 active; AID 743279; in the data active = activity change below about -50%; inconclusive = mostly about -30% to -49%; note: % is set by controls: 0 for no effect and ±100 for the full control effect
#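 Secreted IL-1B measured by AlphaLISA bead assay after 16 h compound exposure of THP-1 cells; compounds (final up to 57.5 uM) added 1 h before LPS (250 ng/mL) and ATP (1.25 mM) stimulation; lower signal means less secretion.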
# * = called active by the depositor; i = inactive; ? = inconclusive; . = not tested or not shown; [ ] = remark or other dose. This is a sample that favours compounds with a hit; in the whole collection about 19% have one here. Unless noted, calls come from the whole dose curve; as a rule, active = well fitted curve in the direction sought with a large enough effect; inconclusive = small, poorly fitted or top-dose-only effect, or another doubt; inactive = no such curve, though single readings can be large; an effect the other way counts as inactive or inconclusive.
SMILES,TDP1 cell CPT,TGFb inhibitor,ASM inhibitor,DT40 TDP1 no CPT,HepG2 tox,IL1B secr inh
O=C(Oc1c(Br)cc([N+](=O)[O-])cc1Br)c1cccnc1,18µM*,?,27%,?,-35%,0
COc1cc(/C=C2\SC(c3ccc(C)cc3)=NC2=O)cc(OC)c1O,-23%,26%,-10%,?,-15%,-12
Cc1ccc(S(=O)(=O)N2CCOCC2)cc1NC(=O)CSc1nnc2cc(C)c3ccccc3n12,?,-16%,-3%,23µM*,1%,-21
Cc1cccc(Nc2ccc([N+](=O)[O-])cn2)c1,-4%,-5%,-9%,-24%,-30%,-10
CCCN1C(=O)/C(=C/c2ccc(C)s2)SC1=Nc1ccc(OC)cc1,?,3%,-15%,?,-4%,-11
O=C(c1ccccc1)c1cn(Cc2ccc(F)cc2)c2ccccc2c1=O,?,19%,.,?,-14%,.
COc1ccc(CNC(=O)CSc2nnc(NC(=O)c3ccccc3F)s2)cc1,-14%,-7%,1%,?,-23%,3
O=C(C[n+]1ccccc1Br)c1ccc2c(c1)CCCC2,?,5%,.,20µM*,0%,.
Cc1cc(C)nc(-n2nc(C)c3c2NC(=O)CC3c2cc(F)ccc2F)n1 (stereo unspecified),?,8%,.,23µM*,-2%,.
Cc1cccc(N2CCN(C(=O)CCCCCn3c(=S)[nH]c4ccc(N5CCOCC5)cc4c3=O)CC2)c1C,16µM*,?,69%,6.5µM*,-7%,-16
CCCCCCC[N+](CC)(CC)CCCCc1ccc(Cl)cc1,0.65µM*,5%,-6%,0.21µM*,-26%,?
O=C(Nc1ccc2c(c1)OCO2)c1noc2c1CCCC2,8%,1%,1%,-25%,-14%,-15
CCN(C(=O)C(=O)c1c[nH]c2ccccc12)c1ccccc1,-2%,-15%,-1%,-10%,-51%,9
CCN1CCN(C(=O)CN(CC)S(=O)(=O)c2ccc3ccccc3c2)CC1,-3%,-3%,4%,-3%,-32%,19
Cc1cc(C)c2c(=N)c3ccccc3n(CCCCCCCCn3c4ccccc4c(=N)c4c(C)cc(C)nc43)c2n1,10µM*,?,85%,?,-94%,-52*
O=C(O)CCNS(=O)(=O)c1cccc2nsnc12,-2%,1%,3%,-7%,6%,-4
CCn1cc(C(=O)N2CCN(c3cccc(Cl)c3)CC2)c(=O)c2cc(S(=O)(=O)N3CCOCC3)ccc21,12%,-33%,.,-18%,-11%,.
O=C(Cn1c(=O)n(-c2ccccc2Cl)c(=O)c2sc3ccccc3c21)NC1CCCCC1,-19%,5%,.,?,5%,.
CC(C)(C)NC(=O)C1c2ccccc2OCC(=O)N1Cc1ccco1 (stereo unspecified),-14%,.,.,16%,.,8
Cc1ccc(CNc2nc3c(S(=O)(=O)c4ccccc4)nnn3c3ccsc23)cc1,-28%,40%,.,-14%,13%,.
Cc1ccc(N2CC(C(=O)OCC(=O)c3ccc([N+](=O)[O-])cc3)CC2=O)cc1 (stereo unspecified),-20%,-26%,5%,-3%,-16%,-74*
COc1ccc(NC(=O)CC2C(=O)N(c3ccccc3)C(=O)N2Cc2cccnc2)cc1 (stereo unspecified),-8%,-1%,.,-21%,2%,.
CCOC(=O)C1CCN(c2ncnc3c2c(-c2ccccc2)cn3-c2ccc(C)c(Cl)c2)CC1,1%,-3%,.,1%,-22%,.
CCC(=O)N1CCc2cc(S(=O)(=O)CCC(=O)N3CCN(c4cccc(C)c4)C(C)C3)ccc21 (stereo unspecified),12µM*,-4%,.,4.6µM*,-32%,.
COCCNC(=O)/C(C#N)=C/c1c(N2CCN(c3ccccc3)CC2)nc2ccccn2c1=O,-30%,-6%,196%,18µM*,-8%,-3
SMILES,TDP1 cell CPT,TGFb inhibitor,ASM inhibitor,DT40 TDP1 no CPT,HepG2 tox,IL1B secr inh
CCC1CCCCN1CCCNC(=O)c1ccc2c(c1)NC(=O)CS2 (stereo unspecified),12%,12%,0%,6%,2%,0
O=C(c1ccccc1)N1N=C(c2ccccc2)CC1c1ccccc1O (stereo unspecified),23µM*,?,-13%,?,-186%,-108*
CN1CCN(/N=C/c2ccc(-c3ccccc3)cc2)CC1,?,6%,-2%,?,-21%,-55*
S=C(NCc1ccc(Cl)cc1)Nc1ccncc1,8.2µM*,-9%,-1%,?,-24%,-17
CCOC(=O)c1cc(C)n(Cc2cccc(OC)c2OC)c1C,?,0%,-13%,?,-32%,-8
CN(CC(=O)Nc1c(F)cccc1F)Cc1cccs1,9%,5%,4%,2%,5%,-13
FC(F)(F)c1nc(-c2cccnc2)ncc1-c1nnnn1-c1ccccc1,?,12%,0%,16µM*,-11%,-11
CC(=O)c1ccc(NC(=S)N2CCC(Cc3ccccc3)CC2)cc1,-21%,-21%,-6%,?,-3%,-79*
Cc1ccc(-c2nnn(CC(=O)N(c3ccc(F)cc3)C(C(=O)NC3CCCC3)c3ccco3)n2)o1 (stereo unspecified),15µM*,6%,2%,?,-12%,93
CCn1c(CN2CCCCC2)nc2cc(NC(=O)COc3cc(C)ccc3C(C)C)ccc21,18µM*,-10%,.,?,-7%,.
COc1ccc(C(=O)CC(=O)C(=O)Nc2cccc(C(C)=O)c2)cc1,4%,2%,-3%,?,4%,26
O=C(NCc1ccc2c(c1)CCN2C(=O)c1ccccc1)c1ccco1,?,24%,.,?,-10%,.
COCCc1nn2c(=O)cc(COC(=O)COc3ccc(F)cc3)nc2s1,1%,-7%,.,-5%,2%,.
CCC(=O)c1ccc(OCC(O)CN2CCN(S(=O)(=O)c3ccc(NC(C)=O)cc3)CC2)cc1 (stereo unspecified),-26%,-7%,-1%,-15%,5%,-11
Cc1ccc2c(c1C)-c1c(ccc(C)c1C)C(=O)C2=O,0.92µM*,2.5µM*,-10%,1µM*,4µM*,-85*
COc1ccc(CCNC(=O)C2CCC(=O)N2S(=O)(=O)c2ccc(C)cc2)cc1 (stereo unspecified),1%,-6%,1%,-3%,-17%,14
CC1Cc2ccccc2N1C(=O)c1ccc2c(c1)OCO2 (stereo unspecified),?,16%,6%,-8%,5%,-64*
